Compound activity from PubChem.
A selection: hits, their analogues and other compounds. The true share with any hit is near 1.4%.
RN4220 kill: S. aureus RN4220 growth inhibition; inhibition, % (concentration not given with the values); OD600, 16 h; 0.33% of 330,000 active; AID 1259311; in the data active means inhibition above about 85%
PrP 5UTR inh: inhibition of PrP 5' UTR reporter expression. cell-based PrP 5' UTR mRNA reporter, plate reader. inhibition, % (test concentration not listed). 0.35% of 340,000 active. AID 488862; in the data active means inhibition above about 52%
ugtP null kill: growth inhibition of S. aureus ugtP deletion strain; growth inhibition, % (concentration not given with the values); S. aureus RN4220 ugtP deletion, OD600 growth, 16 h; 0.54% of 330,000 active; in the data active means growth inhibition above about 68%
Yp Topo-I inh: Y. pestis Topo-I inhibition via cleavage products; Y. pestis Topo-I cleavage product accumulation, plate reader; activity, % at 10 µM; 0.064% of 360,000 active; in the data active means activity above about 50%, passing the limit was not always enough
BJeLR viability: BJeLR cell viability loss; BJeLR (HRASV12) viability, CellTiter-Glo ATP luminescence, 48 h; inhibition, % (test concentration not listed); 0.17% of 300,000 active; AID 1554; in the data active means inhibition above about 50%
PfHsp40 rescue: restores yeast growth despite PfHsp40 toxicity; S. cerevisiae expressing PfHsp40, growth rescue, ATP luminescence; growth rescue, % at 12.5 µM; 0.68% of 340,000 active; AID 504582; in the data active means growth rescue above about 28%, passing the limit was not always enough;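 further: yeast W303a lacking pdr1 and pdr3 grown in galactose medium; growth measured after three days at 30 °C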
PrP UTR cherry: prion 5' UTR mRNA inhibition, cherry-pick retest. cell-based prion protein 5' UTR reporter, plate reader. 48% of 1,100 active. inhibition, % at 2.5 µM. shares compounds with PrP 5UTR inh; in the data active means inhibition above about 54%
Large screens that a line does not name were inactive (follow-up assays come after a bar, where shown).

Cn1c(=O)c(C(=O)NNC(=O)c2ccccc2Br)c(O)c2ccccc21	none
O=C(Nc1cccc(-c2ccc(N3CCCCC3)nn2)c1)c1ccc(Br)o1	none
COc1ccc(C2C3C(=O)N(C(C)(C)C)C(=O)C3[C@]3(Cc4ccc(Cl)cc4)C(=O)N(c4cccc(Br)c4)C(=O)N23)cc1 (stereo partly drawn)	none (no result: PrP 5UTR inh, Yp Topo-I inh, BJeLR viability, PfHsp40 rescue)
Cc1nn(C)cc1C1Nc2ccccc2C(=O)N1O (stereo not drawn)	none
CCCCC(=O)NC(c1ccc(Cl)cc1Cl)c1ccc2cccnc2c1O (stereo not drawn)	none (no result: RN4220 kill, ugtP null kill)
CCN1C(=O)C2C(c3ccc(-c4ccc(OC)cc4)cc3)N3CCCC[C@@]3(C(=O)OC)C2C1=O (stereo partly drawn)	none (no result: PrP 5UTR inh, Yp Topo-I inh, BJeLR viability, PfHsp40 rescue)
COc1ccc(-c2oc(=O)c3cc(OC)c(OC)cc3c2C=Cc2cccc([N+](=O)[O-])c2)cc1	none (no result: PrP 5UTR inh, Yp Topo-I inh, BJeLR viability, PfHsp40 rescue)
OCC1OC(Oc2c[nH]c3ccccc23)C(O)C(O)C1O (stereo not drawn)	PrP 5UTR inh 67.9 | PrP UTR cherry inactive
CCCN1CCN(CC(=O)Nc2nnc(C)s2)CC1	PrP 5UTR inh 52.0 | PrP UTR cherry inactive
O=C(Nc1ccccc1)c1cnc2n(c1=O)CCS2	PrP 5UTR inh 56.1 | PrP UTR cherry inactive
N#Cc1c(NC(=O)CSc2nc(N)cc(=O)[nH]2)sc2c1CCCCCC2	none
Cc1cc2c(c(C)c1CCOC1OC(CO)C(O)C(O)C1O)C(=O)C(C)C2O (stereo not drawn)	none (no result: PrP 5UTR inh, Yp Topo-I inh, BJeLR viability, PfHsp40 rescue)
CCOC(=O)C1C2COc3ccc(OC)cc3C2N2C(=O)c3ccc(Cl)cc3NC(=O)[C@@]12C (stereo partly drawn)	none (no result: PrP 5UTR inh, Yp Topo-I inh, BJeLR viability, PfHsp40 rescue)
Cc1ccc(S(=O)(=O)N2CCN(C(=O)N(C)C)CC2)cc1	PrP 5UTR inh 61.6 | PrP UTR cherry inactive
NCCNCCNCCN	PrP 5UTR inh 89.3 (no result: RN4220 kill, ugtP null kill) | PrP UTR cherry inactive
NC1=NC[C@H](Cc2ccc(O)cc2)N1CCC12CC3CC(CC(C3)C1)C2	none (no result: RN4220 kill, ugtP null kill)
CCc1cccc(OCCn2nc(C(=O)O)c3ccccc3c2=O)c1	none
CC1CN(C(C)CO)C(=O)Cc2cc(NS(=O)(=O)c3ccc(F)cc3)ccc2OC1CN(C)Cc1ccc(C(=O)O)cc1 (stereo not drawn)	none (no result: PrP 5UTR inh, Yp Topo-I inh, BJeLR viability, PfHsp40 rescue)
COc1ccc(OC)c(C2C=C(c3ccc(C)c(C)c3)Nc3nnnn32)c1 (stereo not drawn)	PrP 5UTR inh 68.7 | PrP UTR cherry inactive
O=C(NN1C(=O)c2ccccc2NC1c1ccc([N+](=O)[O-])o1)c1ccc(Br)cc1 (stereo not drawn)	none
Nc1ccc(Oc2cccc(Oc3ccc(N)cc3)c2)cc1	PrP 5UTR inh 67.2 (no result: RN4220 kill, ugtP null kill) | PrP UTR cherry 75.0
COc1ccc2[nH]c(-c3cccc(F)c3)cc(=O)c2c1	PrP 5UTR inh 62.2 | PrP UTR cherry 91.7
CC(=O)NN1C(=O)c2ccccc2NC1c1ccc([N+](=O)[O-])o1 (stereo not drawn)	PrP 5UTR inh 60.9 | PrP UTR cherry inactive
Cc1cccc(C2C3C(=O)N(Cc4ccccc4)C(=O)C3[C@]3(CC(C)C)C(=O)N(c4cccc(Cl)c4)C(=O)N23)c1 (stereo partly drawn)	none (no result: PrP 5UTR inh, Yp Topo-I inh, BJeLR viability, PfHsp40 rescue)
Cc1ccc(C=C(NC(=O)c2ccccc2)C(=O)NCCc2ccccn2)o1	none (no result: PrP 5UTR inh, Yp Topo-I inh, BJeLR viability, PfHsp40 rescue)
COc1cccc(C2=CC(c3cc(OC)ccc3OC)n3nnnc3N2)c1 (stereo not drawn)	none
CC1CCN(c2ccc(-c3cccc(NC(=O)C(F)(F)F)c3)nn2)CC1	PrP 5UTR inh 82.5 (no result: RN4220 kill, ugtP null kill) | PrP UTR cherry 85.5
COC(=O)C(=O)C1CCc2c(Cl)cc(OC)c(OC)c2C1=O (stereo not drawn)	PrP 5UTR inh 93.6 (no result: RN4220 kill, ugtP null kill, BJeLR viability) | PrP UTR cherry inactive
CCn1c(=O)c(C(=O)NNC(=O)c2ccc(Cl)cc2Cl)c(O)c2ccccc21	none
O=C(/C=C\Nc1ccc2c(c1)OCO2)c1ccccn1	PrP 5UTR inh 80.5 | PrP UTR cherry 77.6
N#Cc1c(NC(=O)CSc2ncn[nH]2)sc2c1CCCCC2	PrP 5UTR inh 73.7 | PrP UTR cherry 76.9
Cc1cc(-c2ccccc2)n(-c2cc(N/N=C/c3ccccc3O)ncn2)n1	PrP 5UTR inh 76.0, PfHsp40 rescue 582.1 (no result: RN4220 kill, ugtP null kill, BJeLR viability) | PrP UTR cherry 89.6
Cc1ccc2nc(SC(C)C(=O)N3CCCCC3)[nH]c2c1 (stereo not drawn)	PrP 5UTR inh 66.0 | PrP UTR cherry inactive
COc1cccc(C(=O)N2N=C(c3cccc(OC)c3)CC2(O)C(F)(F)F)c1 (stereo not drawn)	none
NC(N)=N/N=C/c1ccc(OCc2ccc(Cl)cc2)cc1	none (no result: RN4220 kill, ugtP null kill)
O=C(Nc1cccc(-c2ccc(N3CCCCC3)nn2)c1)C(F)(F)F	PrP 5UTR inh 75.0 | PrP UTR cherry 67.6
